Results filed as inconclusive are left out. Calls of active or inactive are those of the source. The call rests on the fitted dose curve; in most records, active means well fitted cell-killing curve with a large enough effect; inconclusive means small, poorly fitted or top-dose-only effect; inactive means no such curve, though single readings can be large or run the other way.
Potency means the concentration at half of the fitted maximal effect.

This assay can be described thus: qHTS of pediatric cancer cell lines to identify multiple opportunities for drug repurposing: Primary screen for OHS-50 cells (AID 1347103). Further: nearly all actives have a fitted effect of over 40% in size. Particulars: OHS-50 osteosarcoma viability, CellTiter-Glo luminescence, 48 h; series mostly up to 57.3 µM. From the text: Drug repurposing or repositioning has been offered as a strategy for drug development in oncology programs. This approach has special potential for childhood cancers and other rare or orphan diseases, where the expected return on new drug development has been a disincentive to pharmaceuticals.
In this project we exploit the poly-pharmacology of drugs to discover new indications via phenotypic screening of a panel of 19 well-characterized cell lines derived from solid tumors seen in children and adolescents. The goal is to identify approved drugs with previously unrecognized anticancer properties that has the potential to reveal new mechanisms and biological processes involved in carcinogenesis or drug resistance. We employed a titration-based paradigm (quantitative high-throughput screening or qHTS), where all compounds were tested at multiple concentrations for their effect on cell viability. Concentration-response curves (CRCs) were derived directly from the primary screen, and both potency and efficacy values were used to identify compounds with robust bioactivity profiles. We screened the NIH Chemical Genomics Center (NCGC) Pharmaceutical Collection (NPC) and Mechanism Interrogation Plate (MIPE) small molecule collections of approved and investigational compounds against these cell lines; and measured metabolically active cells after 48 hours of compound treatment as a proxy for cell viability.
Assay Submitter: Nathalia J. Martinez, National Center for Advancing Translational Sciences, National Institutes of Health, Rockville, MD, USA; email: natalia.martinez@nih.gov
[1] Shen, M et al. Quantitative high-throughput phenotypic screening of pediatric cancer cell lines identifies multiple opportunities for drug repurposing. Oncotarget 2017 Dec 19;9(4):4758-4772. PMID 29435139.
The cells were obtained from University of North Carolina (UNC), Pediatric Preclinical Testing Program (PPT), and Coriell Institute (CI).
qHTS cell viability assay:
Cells were assayed in growth media at a density of 500-1,000 cells/well. Five microliters of cells were dispensed into 1,536-well, white, solid-bottom, TC-treated plates (Greiner Bio One) using a multidrop dispenser and incubated at 37 degrees C, 5% CO2, under a humidified atmosphere for 5 hours. Twenty-three nanoliters of compounds and controls (neutral control DMSO or positive control bortezomib at final concentration of 2.3 µM) were subsequently transferred by Kalypsys pintool. For primary screens, the MIPE collection was tested at 11-point dilutions (final concentrations range from 0.78 nM to 46 µM) and the NPC collection at 8-point dilutions (final concentrations range from 0.59 nM to 46 µM). Compounds tested in follow-up screens were assayed at 11-point dilutions. Cells were incubated for 48 hours, followed by addition of 3 µL of CellTiter-Glo (Promega). After a 15 min incubation at room temperature, samples were analyzed for luminescence intensity using a ViewLux High-throughput CCD imager equipped with clear filters.
On the technique in general: Quantitative high-throughput screening tests each substance at several concentrations.
For the compound `CC(C)c1cc(C(=O)N2Cc3ccc(CN4CCN(C)CC4)cc3C2)c(O)cc1O`, the Potency is 0.769 µM (active).
Take `COC(=O)Nc1ccc(-c2nc(N3CCOCC3)c3cnn(C4CCN(Cc5cccnc5)CC4)c3n2)cc1`: the Potency was 0.109 µM (active).
`C=C1C(=CC=C2CCCC3(C)[C@@H]([C@H](C)C=CC=CC(O)(CC)CC)CC[C@@H]23)C[C@@H](O)C[C@@H]1O` (stereo not given in full): the Potency was 24.3 µM (active).
On to `COCCn1c2c([n+](Cc3cnccn3)c1C)C(=O)c1ccccc1C2=O`, for which the Potency was 0.0153 µM (active).
As to `CC(C)C[C@H](NC(=O)CNC(=O)c1cc(Cl)ccc1Cl)B(O)O`, the Potency is 6.11 µM (active).
Turning to `NC(=O)c1c(OCc2c(F)cc(Br)cc2F)nsc1NC(=O)NCCCCN1CCCC1`, the Potency was 24.3 µM (active).
Consider `OCCCNc1cc(-c2ccnc(Nc3cccc(Cl)c3)n2)ccn1`, for which the Potency is 0.153 µM (active).
As to `COc1cc2c(Nc3ccc(NC(=O)c4ccccc4)cc3)ncnc2cc1OCCCN1CCOCC1`, the Potency is 27.3 µM (active).
Turning to `COc1ccc2c(c1)CC[C@@H](CN(C)CC(=O)O)[C@H]2c1ccccc1`, the Potency was 4.32 µM (active).
`Cc1cn2cc(C(=O)N(C)CCO)cc(N[C@@H]3CCOc4cccc(C)c43)c2n1`: the Potency entry was “inactive”.
Regarding `COc1ccc(-n2nc(C(N)=O)c3c2C(=O)N(c2ccc(N4CCCCC4=O)cc2)CC3)cc1`, the Potency result is “inactive”.
`Cc1cc(Nc2ncnc3ccc(-c4ccc(CNCCS(C)(=O)=O)o4)cc23)ccc1Oc1ccn2ncnc2c1`: the Potency is 1.22 µM (active).
As for `CC(=O)Nc1nc(C)c(-c2ccc(Cl)c(S(=O)(=O)NCCO)c2)s1`, the Potency is 0.544 µM (active).
With `Cc1c(CN2CCN(S(C)(=O)=O)CC2)sc2c(N3CCOCC3)nc(-c3cnc(N)nc3)nc12` the figure was 0.0097 µM (active); with `Nc1ccn([C@@H]2CS[C@H](CO)O2)c(=O)n1`, “inactive”.
Turning to `Cc1cn2c(-c3cn[nH]c3)cnc2c(Nc2ccc(C(=O)N3CCNCC3)cc2F)n1`, the Potency is 13.7 µM (active).
As for `CCOC(=O)C1=C(C)NC2=C(C(=O)CC(C)(C)C2)C1c1ccc(-c2ccccc2)cc1` (stereo not given), the Potency was 19.3 µM (active).
Take `Cn1c(=O)n(-c2ccc(C(C)(C)C#N)cc2)c2c3cc(-c4cnc5ccccc5c4)ccc3ncc21`: the Potency was 0.109 µM (active).
Consider `Cc1cc(Nc2cc(NC(=O)c3c(Cl)cccc3Cl)ccn2)nc(N)n1`, for which the Potency was 8.63 µM (active).
Consider `O=C(O)C1(Cc2cccc(Nc3nccs3)n2)CCC(Oc2cccc(Cl)c2F)CC1` (stereo not given), for which the Potency was 0.544 µM (active).
As for `CNC(=O)c1c(F)cccc1Nc1nc(Nc2cc3c(cc2OC)CCN3C(=O)CN(C)C)nc2[nH]ccc12`, the Potency is 0.344 µM (active).
For `C=CC(=O)Nc1cc2c(Nc3ccc(F)c(Cl)c3)ncnc2cc1C#CC(C)(C)N1CCN(C)CC1`, the Potency was 3.85 µM (active).
On to `NC(=O)Nc1cc(-c2cccc(F)c2)sc1C(=O)N[C@H]1CCCNC1`, for which the Potency is 0.172 µM (active).
Turning to `c1cc(-c2cnn3cc(-c4ccc(OCCN5CCCCC5)cc4)cnc23)ccn1`, the Potency was 9.68 µM (active).
In the case of `CC(C)(C)c1cc(C(C)(C)C)c(NC(=O)c2c[nH]c3ccccc3c2=O)cc1O`, the Potency entry is “inactive”.
With `Cn1c2cc(S(C)=O)sc2c2cnn(Cc3cccc(N)c3)c(=O)c21` (stereo not given) the entry was “inactive”.
Next, `CN(C)Cc1c(C(=O)NCCOc2ccc(C(=O)NO)cc2)oc2ccccc12`: 0.769 µM (active).
With `CC(C)CC(=O)Nc1n[nH]c2c1CN(C(=O)C1CCN(C)CC1)C2(C)C` the figure was 3.43 µM (active); with `COc1ccc(F)c(F)c1C(=O)c1cnc(NC2CCN(S(C)(=O)=O)CC2)nc1N`, 3.06 µM (active); with `COc1c(N2C[C@@H]3CCCN[C@H]3C2)c(F)cc2c(=O)c(C(=O)O)cn(C3CC3)c12`, “inactive”.
With `Cc1cc(N2CCOCC2)cc2[nH]c(-c3c(NC[C@@H](O)c4cccc(Cl)c4)cc[nH]c3=O)nc12`, the Potency was 0.0968 µM (active).
With `CS(=O)(=O)N1CCN(Cc2cc3nc(-c4cccc5[nH]ncc45)nc(N4CCOCC4)c3s2)CC1`, the Potency is 0.0769 µM (active).
Regarding `O=C(O)CCCc1c[nH]c2ccccc12`, the Potency result was “inactive”.
Next, `COC(=O)Nc1nc2ccc(C(=O)c3ccc(F)cc3)cc2[nH]1`: 0.968 µM (active); `Cc1nc(N)ncc1-c1nc(N2CCOCC2)c2sc(C(C)(C)O)cc2n1`: 0.0685 µM (active); `COc1cc2ncn(-c3cc(OCc4ccccc4C(F)(F)F)c(C(N)=O)s3)c2cc1OC`: 1.22 µM (active).
As to `CC1(O)CC(c2nc(-c3ccc4ccc(-c5ccccc5)nc4c3)c3c(N)nccn23)C1` (stereo not given), the Potency is 0.544 µM (active).
In the case of `Cc1ccc2nc(NC(=O)CSc3nc4c(c(=O)n3-c3ccccc3)SCC4)sc2c1`, the Potency was 13.7 µM (active).
Consider `Cc1ccc(C(N)=O)cc1Nc1nccc(-c2cn(C(C)C)c3cnccc23)n1`, for which the Potency was 9.68 µM (active).
Take `CC(NCc1ccc2c(c1)nc(NC(=O)c1ccc(-c3cn[nH]c3)s1)n2CC(C)(C)O)C(C)(C)C` (stereo not given): the Potency is 0.485 µM (active).

The values are drawn from PubChem BioAssay (NCATS).
